The values that follow come from PMC7862700, “An all-to-all approach to the identification of sequence-specific readers for epigenetic DNA modifications on cytosine”.

Holding throughout (assay): DAPPL (digital affinity profiling via proximity ligation, sequencing); 10 mM Tris-HCl pH 7.5, 50 mM NaCl, 1 mM DTT, 4% glycerol, room temperature, 30 min; GST-TFs on glutathione beads, 16-mer random dsDNA library, 0.1% formaldehyde crosslink after washing; high values mean tight binding
Common to all, as to conditions: protein: recombinant; tags: N-terminal GST; dsDNA, one strand shown

The target in one experiment is T1, ELK1 (Homo sapiens, UniProt P19419 1-428).
T1 sequence: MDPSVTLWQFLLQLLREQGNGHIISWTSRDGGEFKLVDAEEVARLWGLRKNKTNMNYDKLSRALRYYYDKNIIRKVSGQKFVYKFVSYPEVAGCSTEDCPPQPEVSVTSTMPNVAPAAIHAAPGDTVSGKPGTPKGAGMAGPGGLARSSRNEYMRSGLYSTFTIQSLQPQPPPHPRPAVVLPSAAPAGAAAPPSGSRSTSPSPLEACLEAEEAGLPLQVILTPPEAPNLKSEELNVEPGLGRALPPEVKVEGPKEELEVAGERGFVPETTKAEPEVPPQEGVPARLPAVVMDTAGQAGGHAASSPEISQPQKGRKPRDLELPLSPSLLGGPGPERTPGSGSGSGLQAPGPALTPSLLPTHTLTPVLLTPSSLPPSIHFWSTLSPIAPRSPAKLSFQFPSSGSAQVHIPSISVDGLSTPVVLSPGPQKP
The method in brief: (§1)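 Beads coated with glutathione captured GST-fused human transcription factors that had been expressed in yeast, and the factors were then given DNA barcodes and pooled with a tag-only sample. The pools were incubated with 200 nmole of a random double-stranded 16-mer DNA library in Tris/NaCl/DTT/glycerol buffer for 30 min at room temperature, washed, crosslinked with 0.1% formaldehyde and proximity-ligated with BsaI/T4 ligase at 37 °C for 1 h. PCR amplification and Illumina NextSeq500 sequencing came last. Binding signal is each hexamer's read frequency for a factor divided by its frequency for the tag-only sample.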

A further experiment concerns the target T2, GABPA (Homo sapiens, UniProt Q06546 1-454).
T2 sequence: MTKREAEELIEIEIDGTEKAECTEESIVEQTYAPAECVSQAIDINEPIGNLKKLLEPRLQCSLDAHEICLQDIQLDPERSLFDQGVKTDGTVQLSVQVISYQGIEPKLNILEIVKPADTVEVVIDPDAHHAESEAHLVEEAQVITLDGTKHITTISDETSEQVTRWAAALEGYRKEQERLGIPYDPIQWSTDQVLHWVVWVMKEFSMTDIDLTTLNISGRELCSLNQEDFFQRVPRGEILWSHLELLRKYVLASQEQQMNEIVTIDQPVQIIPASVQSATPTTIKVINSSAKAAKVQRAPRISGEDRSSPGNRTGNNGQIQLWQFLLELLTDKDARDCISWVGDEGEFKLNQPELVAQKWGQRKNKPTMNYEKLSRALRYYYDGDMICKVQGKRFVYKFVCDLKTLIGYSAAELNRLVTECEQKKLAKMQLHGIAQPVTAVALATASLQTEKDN
The method in brief:
as §1

The target in the next experiment is T3, ERG (Homo sapiens, UniProt P11308 1-479).
T3 sequence: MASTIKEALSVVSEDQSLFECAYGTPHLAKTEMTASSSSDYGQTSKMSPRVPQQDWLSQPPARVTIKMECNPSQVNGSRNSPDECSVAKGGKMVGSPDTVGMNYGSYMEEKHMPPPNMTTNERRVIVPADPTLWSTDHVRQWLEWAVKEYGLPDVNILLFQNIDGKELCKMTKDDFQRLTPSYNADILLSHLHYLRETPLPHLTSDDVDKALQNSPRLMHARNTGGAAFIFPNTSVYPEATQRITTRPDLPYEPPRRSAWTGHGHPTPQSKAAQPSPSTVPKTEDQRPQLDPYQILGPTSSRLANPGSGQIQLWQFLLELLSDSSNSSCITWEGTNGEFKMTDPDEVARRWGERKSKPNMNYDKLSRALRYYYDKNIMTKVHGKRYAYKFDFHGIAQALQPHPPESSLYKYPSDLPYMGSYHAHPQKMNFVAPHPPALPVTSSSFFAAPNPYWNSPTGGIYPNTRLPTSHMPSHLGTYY
In outline:
as §1

The target of another experiment is ELF1 (Homo sapiens, UniProt P32519 1-619). In outline:
as §1

For the next experiment, the target named is T4, EHF (Homo sapiens, UniProt Q9NZC4 1-300).
T4 sequence: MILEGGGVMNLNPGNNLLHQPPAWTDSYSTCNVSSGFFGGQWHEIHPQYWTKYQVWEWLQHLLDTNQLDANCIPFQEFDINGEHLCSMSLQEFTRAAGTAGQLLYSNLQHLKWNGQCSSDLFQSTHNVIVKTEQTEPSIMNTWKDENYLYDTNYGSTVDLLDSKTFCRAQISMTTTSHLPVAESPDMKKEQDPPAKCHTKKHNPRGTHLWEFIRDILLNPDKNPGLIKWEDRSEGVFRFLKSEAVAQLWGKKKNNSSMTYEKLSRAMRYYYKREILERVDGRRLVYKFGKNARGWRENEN
The method in brief: as §1

A further experiment has as its target SPI1 (Homo sapiens, UniProt P17947 1-270). In outline: as §1
Another experiment has as its target SPIB (Homo sapiens, UniProt Q01892 1-262). The method in brief: as §1
Another experiment addresses T5, FEV (Homo sapiens, UniProt Q99581 1-238).
T5 sequence: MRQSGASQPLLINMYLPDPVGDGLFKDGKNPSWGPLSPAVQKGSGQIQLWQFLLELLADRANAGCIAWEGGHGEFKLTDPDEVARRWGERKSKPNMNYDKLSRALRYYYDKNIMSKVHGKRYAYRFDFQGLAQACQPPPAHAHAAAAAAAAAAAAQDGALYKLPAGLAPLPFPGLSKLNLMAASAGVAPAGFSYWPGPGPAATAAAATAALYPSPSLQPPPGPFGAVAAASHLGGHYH
In outline:
as §1

The target in the next experiment is ETV5 (Homo sapiens, UniProt P41161 1-510). The method in brief: as §1
The target in the next experiment is ELF4 (Homo sapiens, UniProt Q99607 1-663). The method in brief:
as §1

For the next experiment, the target named is T6, ELK4 (Homo sapiens, UniProt P28324-2 1-405).
T6 sequence: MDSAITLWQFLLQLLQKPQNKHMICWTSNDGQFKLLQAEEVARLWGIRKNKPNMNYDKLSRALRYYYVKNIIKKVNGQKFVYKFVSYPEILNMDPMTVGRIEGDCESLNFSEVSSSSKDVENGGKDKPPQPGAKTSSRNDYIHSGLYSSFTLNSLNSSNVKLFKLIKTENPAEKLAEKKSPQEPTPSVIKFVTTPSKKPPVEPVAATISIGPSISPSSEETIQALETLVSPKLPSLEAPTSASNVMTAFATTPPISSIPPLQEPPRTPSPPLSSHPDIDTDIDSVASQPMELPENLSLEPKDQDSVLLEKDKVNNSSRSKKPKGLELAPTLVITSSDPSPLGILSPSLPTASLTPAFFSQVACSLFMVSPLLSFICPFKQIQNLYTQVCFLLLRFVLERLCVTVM
In outline: as §1

For the next experiment, the target named is T7, ETV2 (Homo sapiens, UniProt O00321 1-342).
T7 sequence: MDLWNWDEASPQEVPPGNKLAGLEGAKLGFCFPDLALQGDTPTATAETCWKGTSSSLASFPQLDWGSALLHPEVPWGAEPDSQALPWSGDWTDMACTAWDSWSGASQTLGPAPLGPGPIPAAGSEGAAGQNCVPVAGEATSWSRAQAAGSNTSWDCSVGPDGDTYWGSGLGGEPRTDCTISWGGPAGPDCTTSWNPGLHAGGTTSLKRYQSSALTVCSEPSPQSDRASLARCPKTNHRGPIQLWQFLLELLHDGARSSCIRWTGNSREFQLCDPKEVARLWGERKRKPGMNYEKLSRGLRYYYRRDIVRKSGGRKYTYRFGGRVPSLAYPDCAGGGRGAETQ
In outline: as §1

A further experiment addresses ETV1 (Homo sapiens, UniProt P50549 1-477). The method in brief:
as §1

Another experiment has as its target T8, ERF (Homo sapiens, UniProt P50548 1-548).
T8 sequence: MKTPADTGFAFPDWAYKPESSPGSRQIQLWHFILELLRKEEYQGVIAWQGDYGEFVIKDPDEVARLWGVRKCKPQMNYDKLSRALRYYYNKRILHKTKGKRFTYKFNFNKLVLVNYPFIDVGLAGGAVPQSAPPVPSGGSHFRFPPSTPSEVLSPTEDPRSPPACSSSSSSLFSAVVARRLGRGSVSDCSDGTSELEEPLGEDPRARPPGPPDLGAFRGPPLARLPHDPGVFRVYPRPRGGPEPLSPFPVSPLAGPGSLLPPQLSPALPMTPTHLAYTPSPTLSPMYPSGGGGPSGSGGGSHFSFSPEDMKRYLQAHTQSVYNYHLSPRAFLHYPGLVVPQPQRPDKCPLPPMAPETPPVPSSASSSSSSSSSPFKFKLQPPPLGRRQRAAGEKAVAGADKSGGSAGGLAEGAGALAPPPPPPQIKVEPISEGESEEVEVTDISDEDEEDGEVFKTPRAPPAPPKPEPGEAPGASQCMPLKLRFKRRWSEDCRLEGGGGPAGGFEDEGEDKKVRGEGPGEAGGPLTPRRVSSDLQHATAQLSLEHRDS
The method in brief:
as §1

Another experiment deals with T9, ETV3L (Homo sapiens, UniProt Q6ZN32 1-361).
T9 sequence: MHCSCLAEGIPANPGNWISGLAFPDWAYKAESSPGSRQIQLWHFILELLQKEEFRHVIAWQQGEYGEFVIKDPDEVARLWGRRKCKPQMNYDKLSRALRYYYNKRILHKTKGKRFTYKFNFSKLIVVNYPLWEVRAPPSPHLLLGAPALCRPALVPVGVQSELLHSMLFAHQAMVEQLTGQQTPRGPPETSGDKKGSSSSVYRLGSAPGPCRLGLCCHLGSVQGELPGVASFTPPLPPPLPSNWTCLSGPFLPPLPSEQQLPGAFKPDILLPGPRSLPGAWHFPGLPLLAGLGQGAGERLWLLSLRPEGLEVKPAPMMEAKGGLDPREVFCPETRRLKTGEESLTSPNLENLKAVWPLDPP
In outline: as §1

The next experiment concerns the target T10, ETS2 (Homo sapiens, UniProt P15036 1-469).
T10 sequence: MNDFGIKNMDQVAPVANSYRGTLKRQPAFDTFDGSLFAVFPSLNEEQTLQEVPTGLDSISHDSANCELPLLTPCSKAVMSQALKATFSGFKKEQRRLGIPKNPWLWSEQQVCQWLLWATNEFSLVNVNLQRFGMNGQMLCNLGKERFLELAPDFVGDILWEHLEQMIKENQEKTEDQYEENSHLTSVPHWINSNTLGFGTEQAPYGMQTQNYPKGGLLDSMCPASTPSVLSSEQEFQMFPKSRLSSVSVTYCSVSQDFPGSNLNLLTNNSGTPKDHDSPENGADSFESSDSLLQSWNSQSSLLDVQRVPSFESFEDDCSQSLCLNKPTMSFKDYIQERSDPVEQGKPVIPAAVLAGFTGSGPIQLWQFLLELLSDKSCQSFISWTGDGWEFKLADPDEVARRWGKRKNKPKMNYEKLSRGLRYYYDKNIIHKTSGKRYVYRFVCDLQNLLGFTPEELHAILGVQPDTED
The method in brief: as §1

The target in the next experiment is T11, ETV7 (Homo sapiens, UniProt Q9Y603 1-341).
T11 sequence: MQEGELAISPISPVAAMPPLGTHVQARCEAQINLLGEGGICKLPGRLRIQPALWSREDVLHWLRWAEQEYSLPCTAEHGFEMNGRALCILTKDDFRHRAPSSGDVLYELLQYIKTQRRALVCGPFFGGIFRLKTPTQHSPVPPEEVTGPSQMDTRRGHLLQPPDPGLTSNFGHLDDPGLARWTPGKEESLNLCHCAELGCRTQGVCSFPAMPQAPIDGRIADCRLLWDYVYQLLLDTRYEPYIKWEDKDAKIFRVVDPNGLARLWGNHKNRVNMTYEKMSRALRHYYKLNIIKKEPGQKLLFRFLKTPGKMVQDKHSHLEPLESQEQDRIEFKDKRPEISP
In outline:
as §1

For another experiment, the target named is T12, ETV3 (Homo sapiens, UniProt P41162-2 1-143).
T12 sequence: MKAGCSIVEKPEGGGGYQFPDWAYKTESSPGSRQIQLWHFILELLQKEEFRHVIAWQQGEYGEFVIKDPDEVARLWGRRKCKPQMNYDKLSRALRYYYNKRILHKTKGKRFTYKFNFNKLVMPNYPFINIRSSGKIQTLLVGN
The method in brief: as §1

Another experiment deals with ETV6 (Homo sapiens, UniProt P41212 1-452). In outline:
as §1

Chain of ELF4 (Q99607 whole entry): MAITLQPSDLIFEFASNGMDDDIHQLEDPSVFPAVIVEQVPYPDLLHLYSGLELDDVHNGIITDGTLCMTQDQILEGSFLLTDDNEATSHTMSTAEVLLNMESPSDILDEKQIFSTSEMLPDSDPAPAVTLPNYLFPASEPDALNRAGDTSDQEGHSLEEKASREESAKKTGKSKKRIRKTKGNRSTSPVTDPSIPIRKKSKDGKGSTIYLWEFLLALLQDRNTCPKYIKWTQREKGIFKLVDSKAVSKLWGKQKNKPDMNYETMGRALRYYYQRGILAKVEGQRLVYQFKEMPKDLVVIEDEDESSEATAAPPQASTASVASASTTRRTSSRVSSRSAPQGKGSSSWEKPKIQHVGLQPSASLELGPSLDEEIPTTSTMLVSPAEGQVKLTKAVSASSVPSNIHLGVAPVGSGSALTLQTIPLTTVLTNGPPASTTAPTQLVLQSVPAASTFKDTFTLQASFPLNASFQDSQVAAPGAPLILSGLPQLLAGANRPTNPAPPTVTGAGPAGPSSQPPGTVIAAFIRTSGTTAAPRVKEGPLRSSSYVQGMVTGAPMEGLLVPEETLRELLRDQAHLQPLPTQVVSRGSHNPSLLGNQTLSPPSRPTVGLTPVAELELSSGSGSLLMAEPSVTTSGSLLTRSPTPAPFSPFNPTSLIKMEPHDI
Chain of ETV6 (P41212 whole entry): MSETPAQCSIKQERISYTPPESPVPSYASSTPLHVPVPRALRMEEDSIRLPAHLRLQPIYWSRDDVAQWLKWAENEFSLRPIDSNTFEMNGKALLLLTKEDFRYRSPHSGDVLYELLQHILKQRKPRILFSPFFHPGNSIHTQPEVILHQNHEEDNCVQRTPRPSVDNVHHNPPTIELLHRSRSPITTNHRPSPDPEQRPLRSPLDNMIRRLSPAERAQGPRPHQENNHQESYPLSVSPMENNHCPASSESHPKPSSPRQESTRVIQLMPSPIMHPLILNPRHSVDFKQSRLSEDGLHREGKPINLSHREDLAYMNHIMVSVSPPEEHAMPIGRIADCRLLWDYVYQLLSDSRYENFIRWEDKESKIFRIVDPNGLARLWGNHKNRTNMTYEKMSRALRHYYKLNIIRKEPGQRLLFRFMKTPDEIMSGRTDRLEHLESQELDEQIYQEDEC
Chain of ELF1 (P32519 whole entry): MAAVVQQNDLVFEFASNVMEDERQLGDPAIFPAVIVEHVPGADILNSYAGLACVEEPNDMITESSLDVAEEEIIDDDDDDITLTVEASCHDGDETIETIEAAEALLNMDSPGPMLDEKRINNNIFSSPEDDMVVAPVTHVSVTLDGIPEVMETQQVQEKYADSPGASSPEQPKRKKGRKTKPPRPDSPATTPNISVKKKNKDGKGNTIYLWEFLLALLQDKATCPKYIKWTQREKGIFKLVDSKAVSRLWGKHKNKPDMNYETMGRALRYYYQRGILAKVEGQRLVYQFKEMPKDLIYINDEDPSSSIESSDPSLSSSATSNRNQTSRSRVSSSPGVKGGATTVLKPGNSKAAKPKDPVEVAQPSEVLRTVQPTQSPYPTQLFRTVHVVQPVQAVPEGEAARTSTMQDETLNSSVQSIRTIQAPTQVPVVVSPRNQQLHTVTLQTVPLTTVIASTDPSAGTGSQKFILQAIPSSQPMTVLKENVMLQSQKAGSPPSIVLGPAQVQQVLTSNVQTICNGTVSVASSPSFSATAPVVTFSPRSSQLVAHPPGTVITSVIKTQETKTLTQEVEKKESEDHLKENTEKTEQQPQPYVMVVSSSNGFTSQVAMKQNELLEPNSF
Chain of SPIB (Q01892 whole entry): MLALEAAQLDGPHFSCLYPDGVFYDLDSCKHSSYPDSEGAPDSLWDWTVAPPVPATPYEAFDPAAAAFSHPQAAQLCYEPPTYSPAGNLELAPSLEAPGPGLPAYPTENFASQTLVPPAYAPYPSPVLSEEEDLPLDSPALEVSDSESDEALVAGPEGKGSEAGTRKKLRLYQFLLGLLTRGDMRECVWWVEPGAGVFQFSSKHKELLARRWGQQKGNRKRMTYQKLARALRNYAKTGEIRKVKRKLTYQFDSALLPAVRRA
Chain of ETV1 (P50549 whole entry): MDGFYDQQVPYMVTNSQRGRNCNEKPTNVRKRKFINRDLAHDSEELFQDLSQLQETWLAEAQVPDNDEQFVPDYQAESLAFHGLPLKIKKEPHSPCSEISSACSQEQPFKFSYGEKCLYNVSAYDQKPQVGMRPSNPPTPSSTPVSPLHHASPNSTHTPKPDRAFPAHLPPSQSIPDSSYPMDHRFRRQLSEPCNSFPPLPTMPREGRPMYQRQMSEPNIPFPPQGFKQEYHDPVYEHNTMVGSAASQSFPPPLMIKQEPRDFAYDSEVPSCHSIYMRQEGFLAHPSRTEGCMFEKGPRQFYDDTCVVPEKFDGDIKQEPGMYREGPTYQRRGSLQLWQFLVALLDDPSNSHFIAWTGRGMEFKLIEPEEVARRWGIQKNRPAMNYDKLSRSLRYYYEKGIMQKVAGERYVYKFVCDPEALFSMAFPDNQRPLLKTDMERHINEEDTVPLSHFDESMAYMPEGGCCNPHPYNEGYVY
Chain of ETV5 (P41161 whole entry): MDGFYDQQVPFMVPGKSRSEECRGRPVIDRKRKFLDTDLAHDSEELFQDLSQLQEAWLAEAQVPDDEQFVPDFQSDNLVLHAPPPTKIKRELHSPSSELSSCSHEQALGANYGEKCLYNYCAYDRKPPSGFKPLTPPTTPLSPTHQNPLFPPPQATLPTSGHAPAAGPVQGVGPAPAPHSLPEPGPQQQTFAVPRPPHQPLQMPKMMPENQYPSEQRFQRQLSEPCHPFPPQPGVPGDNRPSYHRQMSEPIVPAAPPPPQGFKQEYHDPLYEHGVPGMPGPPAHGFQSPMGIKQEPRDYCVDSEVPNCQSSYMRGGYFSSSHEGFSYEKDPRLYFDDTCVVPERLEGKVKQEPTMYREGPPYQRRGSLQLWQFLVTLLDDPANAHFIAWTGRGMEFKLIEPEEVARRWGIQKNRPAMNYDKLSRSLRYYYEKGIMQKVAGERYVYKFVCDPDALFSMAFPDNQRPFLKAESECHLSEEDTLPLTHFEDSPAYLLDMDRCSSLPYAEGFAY

With CATCAT, the binding signal in the experiment with ELK1 was 1.06 fold enrichment (6-mer frequency, TF over GST control); with GABPA, 1.09 fold enrichment (6-mer frequency, TF over GST control); in the experiment with ERG, 1.08 fold enrichment (6-mer frequency, TF over GST control); with ELF1 it was 1.15 fold enrichment (6-mer frequency, TF over GST control); with EHF, 1.07 fold enrichment (6-mer frequency, TF over GST control); with SPI1, 1.11 fold enrichment (6-mer frequency, TF over GST control). Also, the binding signal in the experiment with SPIB is 1.09 fold enrichment (6-mer frequency, TF over GST control); in the experiment with FEV, 1.09 fold enrichment (6-mer frequency, TF over GST control); in the experiment with ETV5, 1.09 fold enrichment (6-mer frequency, TF over GST control); with ELF4, 1.07 fold enrichment (6-mer frequency, TF over GST control); in the experiment with ELK4, 1.11 fold enrichment (6-mer frequency, TF over GST control); with ETV2 it was 1.22 fold enrichment (6-mer frequency, TF over GST control). The binding signal was 1.07 fold enrichment (6-mer frequency, TF over GST control) with ETV1; 1.1 fold enrichment (6-mer frequency, TF over GST control) with ERF; 1.07 fold enrichment (6-mer frequency, TF over GST control) with ETV3L; 1.08 fold enrichment (6-mer frequency, TF over GST control) in the experiment with ETS2; 1.05 fold enrichment (6-mer frequency, TF over GST control) in the experiment with ETV7; 1.08 fold enrichment (6-mer frequency, TF over GST control) with ETV3. Besides, the binding signal with ETV6 is 1.05 fold enrichment (6-mer frequency, TF over GST control).
